Measurements: article PMC4336329 (PLoS ONE, 2015)
Among all 310,000 compounds or so, about 14,000 (4.5%) showed an effect of 50% or more. Effects have a minus sign here. What follows is part of a selection rich in strong results, with near analogues and random picks from the rest.

The molecules below were run against human ether-à-go-go-related gene (hERG) potassium channel (human, UniProt Q12809) (assay: primary screen, population patch clamp on CHO cells stably expressing hERG; higher = less effect of the substance).
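Note: peak tail current of the secondary pulse compared with the same well before compound.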

Chain of human ether-à-go-go-related gene (hERG) potassium channel (Q12809 whole entry, looked up): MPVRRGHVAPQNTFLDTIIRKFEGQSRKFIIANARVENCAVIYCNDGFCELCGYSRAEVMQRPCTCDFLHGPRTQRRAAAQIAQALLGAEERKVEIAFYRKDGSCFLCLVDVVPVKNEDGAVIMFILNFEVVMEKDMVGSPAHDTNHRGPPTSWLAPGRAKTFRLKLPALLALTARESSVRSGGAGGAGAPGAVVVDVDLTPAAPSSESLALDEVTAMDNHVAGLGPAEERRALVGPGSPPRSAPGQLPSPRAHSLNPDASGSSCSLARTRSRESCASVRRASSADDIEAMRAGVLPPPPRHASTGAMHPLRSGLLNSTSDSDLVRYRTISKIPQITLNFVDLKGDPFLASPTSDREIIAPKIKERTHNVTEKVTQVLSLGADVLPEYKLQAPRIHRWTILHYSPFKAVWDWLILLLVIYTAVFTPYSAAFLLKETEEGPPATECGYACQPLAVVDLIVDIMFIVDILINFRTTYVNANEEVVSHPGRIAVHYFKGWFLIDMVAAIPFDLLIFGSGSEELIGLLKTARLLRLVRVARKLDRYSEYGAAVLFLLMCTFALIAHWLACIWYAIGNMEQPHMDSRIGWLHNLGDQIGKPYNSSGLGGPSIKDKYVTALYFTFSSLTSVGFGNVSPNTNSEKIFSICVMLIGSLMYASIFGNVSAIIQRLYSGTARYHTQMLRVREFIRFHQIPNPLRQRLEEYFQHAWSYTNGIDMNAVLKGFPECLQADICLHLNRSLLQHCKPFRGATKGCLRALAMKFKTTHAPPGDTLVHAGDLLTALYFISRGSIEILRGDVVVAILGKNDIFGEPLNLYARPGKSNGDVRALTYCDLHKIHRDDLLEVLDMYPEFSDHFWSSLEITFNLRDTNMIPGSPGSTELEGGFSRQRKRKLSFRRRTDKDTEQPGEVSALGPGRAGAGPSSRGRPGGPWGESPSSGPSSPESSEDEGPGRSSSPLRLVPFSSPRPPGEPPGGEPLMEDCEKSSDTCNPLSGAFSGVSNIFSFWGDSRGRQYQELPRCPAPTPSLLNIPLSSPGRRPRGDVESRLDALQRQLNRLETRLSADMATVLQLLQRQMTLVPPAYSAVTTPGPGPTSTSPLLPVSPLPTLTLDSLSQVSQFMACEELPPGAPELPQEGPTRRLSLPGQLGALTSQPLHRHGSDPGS

SMILES	hERG current change (%, negative = inhibition) at 10uM [%]
C=CC#CC1(O)CC(C)[N+](C)(C)CC1C.[I-] (stereo not shown)	17.4
CC(=O)c1ccc(NS(=O)(=O)c2ccc3c(c2)N(C)CCO3)cc1	11.6
Cc1ccc(Nc2nnc(-c3ccncc3)s2)c(Br)c1	-59.3
COc1ccc(C)cc1NS(=O)(=O)c1cccc2nonc12	-10.7
CCn1c(SCC(=O)N2CCCCCC2)nc2ccccc2c1=O	-10.4
COC(=O)COc1cccc(/C=N/NC(=O)CCSc2ccccc2)c1	-15.7
CC1(C(=O)Nc2nc3ccccc3s2)CC1(Br)Br (stereo not shown)	13.5
CCN(CC)CCCNC(=O)Cn1ncc2c(=O)oc3ccc(C)cc3c21	-7.17
Cc1cc(-n2cccn2)ccc1CN1CCN(CC(C)C)C(CCO)C1 (stereo not shown)	-45.5
O=C(Nc1nnc(C2CC2)s1)C1=NN(C2CCS(=O)(=O)C2)C(=O)CC1 (stereo not shown)	0.219
O=C(c1ccco1)N1CCN(C(=O)c2cc(-c3ccccc3F)no2)CC1	-15.8
Cc1ccc(Cn2c(SCC(C)C)nc3c2c(=O)[nH]c(=O)n3C)cc1	4.21
Cn1nc(C(=O)Nc2cccc(S(=O)(=O)N3CCCC3)c2)c2ccccc2c1=O	-4.87
CC(CCc1ccc(O)cc1)N1CCC(Oc2ccc(C(=O)N3CCCC3)cc2)CC1 (stereo not shown)	-55.7
Nc1ccccc1-[n+]1c(-c2ccccc2)cc(-c2ccccc2)cc1-c1ccccc1.[O-][Cl+3]([O-])([O-])[O-]	-50.9
COc1cc(C(=S)N2CCCC2)ccc1O	18.6
CN(C)CCCN(C(=O)c1cc(Cl)sc1Cl)c1nc2cc3c(cc2s1)OCO3.Cl	-41.9
CCCCCc1ccc(OCCC[n+]2ccccc2)c(CCCCC)c1.[Cl-]	-75.7
CCCCCCOC(=O)C(C#N)c1nc2ccccc2nc1N1CCCCC1 (stereo not shown)	1.37
Cc1cccc(Oc2ccccc2NC(=O)CN2C(=O)NC3(CCCC3)C2=O)c1	-6.76
O=C(O)CCCC(=O)Nc1ccc(Cl)cc1	21.6
Cc1cccc(N2CCN(S(=O)(=O)c3cccs3)CC2)c1C	-15.8
CCCCN(CCCNC(=O)c1c(C)cc(=O)oc1C)c1ccccc1	-64.4

SMILES	hERG current change (%, negative = inhibition) at 10uM [%]
Cc1ccccc1CC1(CO)CCCN(C(=O)c2cccc(Cl)c2)C1 (stereo not shown)	1.01
CC1=C(C(=O)OCc2ccccc2)C(c2ccccc2-c2ccccc2)NC(=O)N1CCCCCC(=O)O (stereo not shown)	-63.1
Cc1ccc(NC(=O)COc2ccccc2C(=O)NCc2ccccc2)cc1	-31.1
COC(=O)c1nc2cc3c(cc2c(C)c1C(=O)OC)OCO3	10.8
O=C(NCC(c1cccnc1)N1CCN(c2ccccc2)CC1)c1ccc2c(c1)OCO2 (stereo not shown)	-26.5
COc1ccc(CNC(=O)CCCNS(=O)(=O)c2cccc3nonc23)cc1	-1.27
CCN1CCN(c2ccc(S(=O)(=O)N3CCOCC3)cc2NC(=O)COc2ccc(F)cc2Cl)CC1	-24.4
CN(C)CCCNCCCNC(=O)/C(=N\O)c1ccccc1	6.64
COc1cccc(N2C(=O)C3CCCN3C2c2ccc(Cl)cc2)c1 (stereo not shown)	-1.05
CCC(=O)Nc1ccc(NC(=O)c2cccc3ccccc23)cc1	23.9
N/C(Cc1ccc([N+](=O)[O-])cc1)=N\OC(=O)c1ccccc1Br	-57.7
Cc1ccc(C2(CCNCc3ccco3)CCOC(C(C)C)C2)cc1 (stereo not shown)	-35.6
COc1ccccc1NC(=O)CN1CCN(CC(=O)Nc2ccc(C)c(F)c2)CC1	-70
Clc1ccc(SCc2cn3ccccc3n2)cc1	-18.1
CN(C)S(=O)(=O)c1ccc2c(c1)c(=O)c(C(=O)NCCCN1CCCCCC1)cn2C	-4.72
COCCNC(=O)c1cc2c(s1)-c1ccc(Cl)cc1SC2	-5
COC(=O)CCC(C)N1CCC(Oc2ccc(C(=O)N3CCCC3)cc2)CC1 (stereo not shown)	-11
COc1ccc(C2=NS(=O)(=O)N(C)C(C(=O)NCc3ccccn3)=C2)cc1OC	-4.15
O=C(c1sc2ccccc2c1Cl)N1CCN(c2ccccc2F)CC1	-1.51
Cc1nc2ccccc2n1/N=C/c1ccc([N+](=O)[O-])o1	-58.9
CCOc1ccc(Nc2cc(C)nc3ccc(C)cc23)cc1	-69.6
COc1ccc(-c2cc(C3CCNCC3)[nH]n2)cc1	18.7
Cc1ccc(C)c(NC(=O)CN(C)C(=O)/C=C/c2ccco2)c1	15.7

SMILES	hERG current change (%, negative = inhibition) at 10uM [%]
COc1ccc(CNC(=O)c2cc(-c3ccc(OC)c(OC)c3)on2)cc1	6.84
CC(Nc1nc(N2CCCCC2)nc2ccccc12)c1ccccc1 (stereo not shown)	-63.6
COC(=O)c1cccc(CSc2nnc(-c3ccco3)n2-c2ccccc2)c1	-33.9
CSCCC(NC(=O)COc1ccccc1)C(=O)N1CCN(c2ccccc2)CC1 (stereo not shown)	-51.9
COc1ccccc1N1CCN(c2ccc3ccccc3n2)CC1	-36.5
CCCS(=O)(=O)N1CCCC(C(=O)NCCN2CCC(Cc3ccccc3)CC2)C1 (stereo not shown)	-58.2
COc1ccc(-n2c(Cc3cccc([N+](=O)[O-])c3)nc3ccccc3c2=O)cc1	-69.4
COc1ccc2c(CC(=O)Nc3cccc(S(=O)(=O)N4CCOCC4)c3)coc2c1	-32.4
Cc1ccc(CCC(=O)Nc2ccc([N+](=O)[O-])cc2)o1	0.967
COCC(C)n1c(C)cc(C(=O)CSc2nnnn2C2CCCC2)c1C (stereo not shown)	-33.2
O=C(Nc1ccccc1Cl)Oc1ccc(Cl)cc1Cl	12.8
CCCCCn1c(CN2CCN(C(=O)OCC)CC2)nc2c1c(=O)n(C)c(=O)n2C	-34.6
O=C1CC2(CCCCCC2)Oc2ccc(Cl)cc21	9.01
CN(C)CCNc1nc2c(c(=O)[nH]c(=O)n2C)n1CC(O)COc1ccc(Cl)cc1 (stereo not shown)	-20
Cc1cccc(NC(=O)CCc2c(C)nn(-c3ccc(N4CCOCC4)nn3)c2C)c1	3.98
Cc1ccc(S(=O)(=O)c2cn(Cc3ccc(F)cc3)c3cc4c(cc3c2=O)OCO4)cc1	-55
CC1(OC(=O)C2CCCC2)C(=O)C=C2C=C(c3ccsc3)N(Cc3ccco3)C=C2C1=O (stereo not shown)	-23.2
O=C(N/N=C\c1cn(-c2ccccc2)nc1-c1ccccc1)c1ccc2c(c1)OCO2	11.3
Cn1nc(C(F)(F)F)c(C#N)c1N1CCN(c2cccc(C(F)(F)F)c2)CC1	3.01
CC(C)CC(=O)Nc1ccc(-c2nc3ccccc3c(=O)[nH]2)cc1	26.7
Cc1ccc(OCC(O)CNS(=O)(=O)c2ccccc2C(=O)N2CCCCC2)cc1 (stereo not shown)	-13.9
CCC(=O)N1CCN(c2ccc(NC(=O)c3cccs3)cc2)CC1	-0.84
COC(=O)C1=C(c2ccc(C(C)=O)cc2)C[C@@H]2CC[C@H]1N2C(=O)NCc1ccc(C(F)(F)F)cc1	30

SMILES	hERG current change (%, negative = inhibition) at 10uM [%]
COc1ccc(OCC(=O)Nc2c(C(=O)N(CCN(C)C)Cc3ccco3)oc3ccccc23)cc1	-77
O=c1c2ccccc2n2c(=S)[nH]nc2n1-c1ccccc1	38.4
Cc1nc(SCC(=O)Nc2c(C)nn(C)c2C)c2cnn(-c3ccccc3)c2n1	14
CCN1CCCC1CNCc1cccc(OC)c1OCc1ccccc1.Cl (stereo not shown)	-26.9
CC(=O)Nc1ccccc1NC(=O)C/C(C)=N/NC(=O)c1ccncc1	19.6
COc1ccc(F)cc1C(=O)C1CCCN(C(=O)CCc2ccccn2)C1 (stereo not shown)	2.48
O=[N+]([O-])c1ccc(-c2cn(-c3ccccc3F)c(=S)[nH]2)cc1	-3.28
O=C(NCc1ccccc1)C(=O)NCC1OCCN1C(=O)c1cccs1 (stereo not shown)	-65.3
CCN(CC)S(=O)(=O)c1ccc(N(C)C)c(NC(=O)CSCc2c(C)noc2C)c1	-60.4
O=C(NC1CCS(=O)(=O)C1)/C(=C\c1ccccc1)NC(=O)c1ccccc1 (stereo not shown)	-11
COc1ccc(Cl)cc1NC(=O)CSc1nc2sccc2c(=O)[nH]1	25.2
COc1ccc(NC(=O)c2ccccc2NC(=O)CSc2ccc(Cl)cc2)cc1	3.21
CCCOc1ccc(NC(=O)CC2C(=O)N(CC)C(=S)N2CCNC(C)=O)cc1 (stereo not shown)	-11.5
CCOc1ccc(C(=O)OC2CCCN(C)C2)cc1.Cl (stereo not shown)	-18.1
O=C(O)COc1ccc(/C=C2/SC(=S)N(Cc3ccccc3)C2=O)cc1	17.3
Cc1ccc2oc(C(=O)N(C)Cc3ccc(C)o3)c(C)c2c1	10.6
CCOC(=O)CN1C(=O)/C(=C/c2c(F)cccc2Cl)Oc2ccccc21	9.08
CCN(CC)C(=O)CSc1ncnc2c1cnn2Cc1ccccc1	-19.9
Cc1ccccc1CC1(CO)CCCN(Cc2cn[nH]c2-c2ccccc2)C1 (stereo not shown)	-23.9
Cc1cccn2c(=O)nc(SCC(=O)Nc3ccc4c(c3)OCO4)nc12	-5.58
CN(C)CCCN(C(=O)c1ccc(S(=O)(=O)N2CCCCCC2)cc1)c1nc2ccc(F)cc2s1.Cl	-73.1
O=C(N/N=C/c1c(O)n(CCC2=CCCCC2)c(=S)[nH]c1=O)c1ccccc1	7.94
